Calls of active or inactive are those of the source. How the calls were made is not given here.

For 40 compounds, inhibition results are on record in PubChem BioAssay.

The subject of the test is Botulinum neurotoxin type F light chain protease (Clostridium botulinum). The test can be described thus: Clostridium botulinum type F light chain protease inhibitors, microsphere substrate cleavage, validation (AID 588459). The note with it: multiplex microsphere protease substrate cleavage assay, flow cytometry; at 10 µM; stronger effect = higher value.
Take `CC(=O)C1=C(O)C(=O)OC1c1ccc(C)cc1` (stereo not given): the inhibition (as a rule, the relative decrease from the control value, in per cent) is 9.7% (inactive).
Take `COc1ccc(Cc2noc(CN(C)CC3(N4CCOCC4)CCCCC3)n2)cc1OC`: the inhibition was 7.7% (inactive).
For the compound `C=CCc1ccccc1OCC(O)CNC(C)C` (stereo not given), the inhibition is -1% (inactive).
For `CC(=O)c1cn(C)c(=O)[nH]c1=O`, the inhibition is 2.9% (inactive).
The figure for `CC(=O)CCc1c(C)c2cccc(C)c2[nH]c1=O` is 4.3% (inactive).
On to `CCN(CC)CCOC(=O)C1(C2CCCCC2)CCCCC1`, for which the inhibition was 1.9% (inactive).
With `CC1(C)O[C@@H]2C[C@H]3[C@@H]4C[C@H](F)C5=CC(=O)CC[C@]5(C)[C@H]4[C@@H](O)C[C@]3(C)[C@]2(C(=O)CO)O1`, the inhibition was 1.1% (inactive).
Consider `CCc1cc(=O)oc2cc(C)c(CN3CCCC(C)C3)c(O)c12` (stereo not given), for which the inhibition was 3.9% (inactive).
For the compound `Cc1cnc(C(=O)NCCc2ccc(S(=O)(=O)NC(=O)NC3CCCCC3)cc2)cn1`, the inhibition is 0.7% (inactive).
For the compound `CC(=O)N1CCN(c2ccc(OC[C@H]3CO[C@](Cn4ccnc4)(c4ccc(Cl)cc4Cl)O3)cc2)CC1`, the inhibition is -2.2% (inactive).
Regarding `CCOC(=O)C(=Cc1ccccc1OC)C(=O)OCC`, the inhibition is -0.7% (inactive).
As for `Cc1nc2c(c3c1[nH]c1ccccc13)C(=O)CC(C)(C)C2`, the inhibition was 2.1% (inactive).
For `CC(=O)N(CCC(Cc1ccccc1)c1ccco1)Cc1ccco1` (stereo not given), the inhibition is 1.4% (inactive).
Consider `O=C1OC(c2ccc(O)cc2)(c2ccc(O)cc2)c2ccccc21`, for which the inhibition was -0.3% (inactive).
`Cc1cnc(C(=O)N2CCCC(C(=O)c3ccc(Cl)cc3C)C2)cn1` (stereo not given): the inhibition is 1.4% (inactive).
For the compound `CC(C)(C)c1csc(N/N=C/c2cccnc2)n1`, the inhibition is -3.3% (inactive).
Regarding `COc1cc(C2CC(=O)NC3=C2C(=O)CC(C)(C)C3)ccc1O` (stereo not given), the inhibition was -1.7% (inactive).
Regarding `CNC[C@H](O)c1ccc(O)c(O)c1`, the inhibition is -2.9% (inactive).
Next, `C[C@H](NC(=O)Nc1ccccc1F)C(=O)O`: -3.8% (inactive).
For the compound `O=C1Nc2ccc3sc4ccccc4c3c2C1=O`, the inhibition was -1.1% (inactive).
Regarding `O=C(NCCc1c[nH]c2ccccc12)c1cccnc1`, the inhibition was -2.9% (inactive).
As to `CC(C)(Oc1ccc(CCNC(=O)c2ccc(Cl)cc2)cc1)C(=O)O`, the inhibition is -1.2% (inactive).
Next, `CCCCC(=O)O[C@]1(C(=O)CO)CC[C@H]2[C@@H]3CCC4=CC(=O)CC[C@]4(C)[C@H]3[C@@H](O)C[C@@]21C`: -3.5% (inactive); `COC(=O)[C@H]1[C@H]2C[C@@H]3c4[nH]c5cc(OC)ccc5c4CCN3C[C@H]2C[C@@H](OC(=O)c2ccc(N)cc2)[C@@H]1OC`: -4.7% (inactive); `N/C(=N\OC(=O)CCCOc1ccc(Cl)cc1Cl)c1ccncc1`: 3.7% (inactive).
In the case of `O=C(/C=C/c1ccc(F)cc1)NC(=S)N1CCCCC1c1cccnc1` (stereo not given), the inhibition was 1% (inactive).
For the compound `CCCC(=O)Nc1ccc(OCC(O)CNC(C)C)c(C(C)=O)c1` (stereo not given), the inhibition is 2% (inactive).
For the compound `C#C[C@]1(O)CC[C@H]2[C@@H]3CCc4cc(O)ccc4[C@H]3CC[C@@]21C`, the inhibition is -3.8% (inactive).
Next, `COc1cc(CNc2nnnn2C)ccc1OCc1ccc(F)cc1Cl`: -4.9% (inactive); `COc1ccc2c(CCNC(=O)c3ccc([N+](=O)[O-])cc3)c[nH]c2c1`: 1.6% (inactive); `O=C(/C=C/c1ccccc1)/C=C/c1ccccc1`: 0.8% (inactive).
As for `COc1ccc(-c2[nH]ncc2CN(CCO)Cc2cccs2)c(F)c1`, the inhibition is -1.2% (inactive).
`COc1ccc2cc(-c3nc4ccccc4n3C)c(=O)oc2c1`: the inhibition is 2% (inactive).
On to `Cc1ccc2c(c1)c1c3n2CCCNC3CCC1` (stereo not given), for which the inhibition is 9.2% (inactive).
Consider `O=C(Cc1cccc2ccccc12)N1CC[C@@]2(O)CCCC[C@H]2C1`, for which the inhibition is 2.2% (inactive).
`CN1C(=O)C(O)(CC(=O)c2ccccc2O)c2cc(Br)ccc21` (stereo not given): the inhibition is 3.2% (inactive).
With `Cc1ccc(C(=O)N2CC3(C(C)C)CN(C(=O)c4ccc(C)cc4)CC(C(C)C)(C2)C3=O)cc1`, the inhibition was 5% (inactive).
Regarding `COc1ccc([C@@H]2Sc3ccccc3N(CCN(C)C)C(=O)[C@@H]2OC(C)=O)cc1`, the inhibition is -1.7% (inactive).
As to `CC(C)=CCCC(C)CN1CCC(N2CCC(C(=O)N3CCCC3)CC2)CC1` (stereo not given), the inhibition is 1.8% (inactive).
Next, `O=C(O)CCn1cnc2ccccc2c1=O`: 1.4% (inactive).
